Results: PubChem BioAssay AID1041 (National Center for Advancing Translational Sciences (NCATS), 2008)
Values without a mark were called inactive.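 Rule for the calls: active = compound lifting p16 RNA above DMSO-treated cells by a clear fold change, a shift of a few PCR cycles; inactive = the rest, including any drop in level.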

Experiment: p16 Derepression/Induction Secondary Assay for qHTS Assay for Epigenetic Modulators
Conditions: H358 cells, p16 mRNA RT-qPCR, 72 h; active compounds read high
Excerpt: NIH Molecular Libraries Screening Centers Network [MLSCN] NIH Chemical Genomics Center [NCGC] MLSCN Grant: 1 X01 MH079860-01 Assay Provider: Elisabeth D. Martinez, University of Texas SW Medical Center NCGC Assay Overview: This secondary assay characterizes selected actives identified in the qHTS of the Locus Derepression (LDR) assay (PubChem AID 597). The LDR assay detects the derepression of a GFP reporter that is stably integrated in a region of the genome of murine c127i mammary cells that is presumably silenced. Compounds that cause derepression of the locus to express GFP are identified by enumerating GFP positive cells using a laser-scanning microplate cytometer. Selected LDR actives were assayed for the induction of p16 gene expression, a gene silenced by dense methylation of its promoter. […]
NCGC Assay Protocol Summary Exponentially growing H358 non-small cell lung cancer cells were treated daily with fresh media containing the indicated concentrations of compounds for 72 hr. Cellular RNA was extracted, quantified, DNAse treated and reverse transcribed. The resulting cDNA was amplified in TaqMan real time quantitative PCR assays (Applied Biosystems) containing validated primers specific for p16 (Hs00233365_m1). […] Gene expression was measured by fold-induction over control DMSO-treated samples (36-37 average cycle time). […]

CN1CSC(=S)N(C)C1
fold change: 1
